Results filed as inconclusive are left out. Active and inactive are the calls of the source. The calls were made as follows, unless noted: active = hit-call score of the fitted dose curve at least 0.9, where 1 is the maximum; inactive = score below 0.9.
Legend:
[1] = molecular target: Paired box protein Pax-6 (Homo sapiens) (UniProt P26367); assay: ATG_Pax6_CIS: Attagene CIS-FACTORIAL HepG2 Assay for human Paired Box 6 (PAX6) (AID 2282956); settings: HepG2 CIS-FACTORIAL PAX6 reporter transcription, RNA readout; actives raise or lower the signal
Paired box protein Pax-6 (Homo sapiens), sequence (P26367 whole entry, looked up): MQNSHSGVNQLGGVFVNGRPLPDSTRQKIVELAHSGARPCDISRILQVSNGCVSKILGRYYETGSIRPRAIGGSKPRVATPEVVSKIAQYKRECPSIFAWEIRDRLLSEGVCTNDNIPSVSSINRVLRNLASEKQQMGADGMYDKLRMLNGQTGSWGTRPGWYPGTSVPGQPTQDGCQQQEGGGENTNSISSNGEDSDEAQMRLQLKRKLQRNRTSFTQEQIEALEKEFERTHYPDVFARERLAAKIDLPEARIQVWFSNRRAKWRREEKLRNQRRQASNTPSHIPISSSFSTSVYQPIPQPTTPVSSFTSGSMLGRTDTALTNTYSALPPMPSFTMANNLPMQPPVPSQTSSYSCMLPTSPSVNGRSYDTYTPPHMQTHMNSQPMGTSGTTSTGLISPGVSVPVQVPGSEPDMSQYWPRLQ
How it was run: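 Readout: reporter transcript fluorescence after RT-PCR and capillary electrophoresis. Cells: HepG2, transiently transfected with cis-regulated MRTUs. Exposure 24 h. Gain or loss of signal fitted bidirectionally relative to DMSO.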

[2] = ATG_PXRE_CIS: Attagene CIS-FACTORIAL HepG2 Assay for human Pregnane X Receptor Element (PXRE) (AID 2282957); settings: HepG2 Attagene CIS-FACTORIAL PXRE reporter, mRNA; actives raise or lower the signal
How it was run: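 Reporter transcripts under endogenous PXR-responsive cis-regulation quantified from total RNA of transfected HepG2 cells 24 h post-dosing, via RT-PCR with fluorescent primer extension and capillary electrophoresis. Gain or loss of signal fitted against DMSO baseline.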

[3] = ATG_PPRE_CIS: Attagene CIS-FACTORIAL HepG2 Assay for human Peroxisome Proliferator-activated Response Element (PPRE) (AID 2282958); settings: HepG2 PPRE cis-element reporter, Attagene transcription factor profiling; actives raise or lower the signal
How it was run: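 HepG2 cells transiently transfected with multiplexed cis-element reporter units measure endogenous transcription factor activity. After 24 h compound exposure, reporter mRNA is quantified by RT-PCR, 6-FAM labeling, HpaI digestion and capillary electrophoresis; bidirectional fits are made against DMSO baseline.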

[4] = ATG_RORE_CIS: Attagene CIS-FACTORIAL HepG2 Assay for human RAR-related Orphan Receptor Element (RORE) (AID 2282959); settings: HepG2 Attagene cis-factorial RORE reporter, mRNA; actives raise or lower the signal
How it was run: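 HepG2 cells transiently transfected with multiple cis-element reporter transcription units, exposed to chemical for 24 h. Reporter mRNA quantified by RT-PCR, 6-FAM primer-extension labeling, HpaI digestion and capillary electrophoresis; bidirectional fit versus DMSO baseline.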

[5] = ATG_Sox_CIS: Attagene CIS-FACTORIAL HepG2 Assay for human SRY-box transcription factor (SOX) (AID 2282960); settings: HepG2 Attagene cis-factorial SOX reporter, mRNA; actives raise or lower the signal
How it was run: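 HepG2 cells transiently transfected with cis-element-driven multiple reporter transcription units, dosed 24 h; reporter mRNA measured by RT-PCR, FAM labelling, HpaI digestion and capillary electrophoresis. Bidirectional fit versus DMSO baseline.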

[6] = molecular target: Transcription factor Sp1 (Homo sapiens) (UniProt P08047); assay: ATG_Sp1_CIS: Attagene CIS-FACTORIAL HepG2 Assay for human Specificity Protein 1 (Sp1) (AID 2282961); settings: HepG2 Sp1 cis-reporter transcription, actives raise or lower the signal
Transcription factor Sp1 (Homo sapiens), sequence (P08047 whole entry, looked up): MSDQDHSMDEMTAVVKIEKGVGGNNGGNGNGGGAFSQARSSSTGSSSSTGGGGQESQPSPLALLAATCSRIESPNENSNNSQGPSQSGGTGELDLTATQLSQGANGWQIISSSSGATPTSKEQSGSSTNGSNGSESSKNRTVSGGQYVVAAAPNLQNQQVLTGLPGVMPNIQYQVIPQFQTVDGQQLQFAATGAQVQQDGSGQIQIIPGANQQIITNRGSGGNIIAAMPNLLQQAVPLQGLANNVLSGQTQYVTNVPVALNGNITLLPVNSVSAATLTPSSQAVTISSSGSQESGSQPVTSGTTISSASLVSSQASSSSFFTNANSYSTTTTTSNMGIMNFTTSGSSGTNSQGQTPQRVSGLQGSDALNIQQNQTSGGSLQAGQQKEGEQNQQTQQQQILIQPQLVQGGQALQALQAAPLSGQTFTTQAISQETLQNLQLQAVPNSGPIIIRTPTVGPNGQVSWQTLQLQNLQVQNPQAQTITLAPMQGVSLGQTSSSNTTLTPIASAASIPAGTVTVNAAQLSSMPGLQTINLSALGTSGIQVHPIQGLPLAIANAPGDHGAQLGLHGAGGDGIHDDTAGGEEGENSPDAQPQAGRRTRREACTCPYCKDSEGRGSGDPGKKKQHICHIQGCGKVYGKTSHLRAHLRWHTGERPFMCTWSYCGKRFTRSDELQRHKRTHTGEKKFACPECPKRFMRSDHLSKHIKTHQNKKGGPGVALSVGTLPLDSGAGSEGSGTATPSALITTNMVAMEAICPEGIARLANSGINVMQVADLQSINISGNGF
How it was run: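 HepG2 cells transiently transfected with multiple reporter transcription units driven by cis-regulatory elements; Sp1-responsive reporter mRNA measured 24 h after dosing by RT-PCR and capillary electrophoresis fluorescence, fitted bidirectionally against DMSO baseline.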

[7] = ATG_SREBP_CIS: Attagene CIS-FACTORIAL HepG2 Assay for human Sterol Regulatory Element Binding (SREBP) (AID 2282962); settings: HepG2 Attagene cis-factorial SREBP reporter, mRNA; actives raise or lower the signal
How it was run: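 Readout: fluorescent reporter-transcript peaks resolved by capillary electrophoresis after RT-PCR. Cells were human HepG2 carrying transfected cis-promoter reporter constructs, dosed for 24 h. Gain or loss of signal was fitted against DMSO controls.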

[8] = molecular target: Signal transducer and activator of transcription 3 (Homo sapiens) (UniProt P40763); assay: ATG_STAT3_CIS: Attagene CIS-FACTORIAL HepG2 Assay for human Signal Transducer and Activator of Transcription 3 (STAT3) (AID 2282963); settings: HepG2, Attagene cis-factorial STAT3 reporter transcription; actives raise or lower the signal
Signal transducer and activator of transcription 3 (Homo sapiens), sequence (P40763 whole entry, looked up, the tested form may be a part): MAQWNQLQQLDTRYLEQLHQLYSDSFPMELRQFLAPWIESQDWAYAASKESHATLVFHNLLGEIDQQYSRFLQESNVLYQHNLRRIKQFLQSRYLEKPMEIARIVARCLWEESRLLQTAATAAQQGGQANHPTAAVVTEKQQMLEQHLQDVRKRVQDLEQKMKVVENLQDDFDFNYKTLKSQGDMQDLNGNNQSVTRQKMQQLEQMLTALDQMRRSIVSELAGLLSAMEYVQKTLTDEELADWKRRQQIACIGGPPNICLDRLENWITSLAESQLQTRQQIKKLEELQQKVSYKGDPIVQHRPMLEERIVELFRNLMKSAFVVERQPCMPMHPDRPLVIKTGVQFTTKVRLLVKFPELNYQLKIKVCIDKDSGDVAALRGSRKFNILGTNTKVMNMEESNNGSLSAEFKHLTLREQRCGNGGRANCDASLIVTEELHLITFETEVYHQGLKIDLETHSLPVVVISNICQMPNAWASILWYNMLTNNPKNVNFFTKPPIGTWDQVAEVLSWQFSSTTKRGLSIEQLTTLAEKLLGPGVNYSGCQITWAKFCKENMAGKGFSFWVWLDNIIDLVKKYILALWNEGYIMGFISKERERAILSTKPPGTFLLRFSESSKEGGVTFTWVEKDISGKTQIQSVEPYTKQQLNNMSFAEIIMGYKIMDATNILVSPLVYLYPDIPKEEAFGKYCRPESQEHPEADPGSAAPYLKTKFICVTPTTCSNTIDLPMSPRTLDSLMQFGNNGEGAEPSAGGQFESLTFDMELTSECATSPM
How it was run: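 Fluorescence intensity of 6-FAM-labelled reporter fragments, separated by capillary electrophoresis after RT-PCR, gave the signal. Cells were HepG2 transfected with cis-element reporter units and treated 24 h; fitting was bidirectional relative to DMSO.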

[9] = ATG_TA_CIS: Attagene CIS-FACTORIAL HepG2 Assay for human TA Basal Promoter (AID 2282964); settings: HepG2 Attagene CIS-factorial TA basal promoter reporter; actives raise or lower the signal
How it was run: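 Transfected HepG2, 24 h compound exposure; RNA → RT-PCR → FAM primer extension → HpaI cut → CE fluorescence. Gain/loss-of-signal fitted against DMSO negative control. Background-control readout.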

[10] = ATG_TCF_b_cat_CIS: Attagene CIS-FACTORIAL HepG2 Assay for human T-Cell-Factor with beta-catenin (TCF/b-cat) (AID 2282965); settings: HepG2 TCF/beta-catenin cis-reporter transcription, actives raise or lower the signal
How it was run: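 HepG2, transient MRTU transfection, cis-element-driven reporters (endogenous TFs). 24 h compound exposure. Readout: reporter mRNA by RT-PCR + 6-FAM primer extension, HpaI digest, capillary electrophoresis. Gain/loss fit vs DMSO baseline.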

[11] = ATG_TAL_CIS: Attagene CIS-FACTORIAL HepG2 Assay for human TAL Basal Promoter (AID 2282966); settings: HepG2 Attagene cis-factorial TAL promoter reporter; actives raise or lower the signal;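 also: background control endpoint measuring basal TAL promoter reporter mRNA not a specific factor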
How it was run: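 Background-control endpoint: basal TAL promoter reporter transcripts in transiently transfected HepG2, measured 24 h after dosing. Read-out by RT-PCR with fluorescent primer extension and capillary electrophoresis; gain or loss of signal fitted relative to DMSO.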

[12] = ATG_TGFb_CIS: Attagene CIS-FACTORIAL HepG2 Assay for human Transforming Growth Factor (TGF) (AID 2282967); settings: HepG2 Attagene CIS TGFb reporter, mRNA transcription; actives raise or lower the signal
How it was run: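 Readout: fluorescently labeled reporter cDNA fragments resolved by capillary electrophoresis after RT-PCR. Transfected HepG2 cells dosed for 24 h; endogenous TF activity at TGFB1-linked cis element; gain or loss fitted relative to DMSO.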

[13] = ATG_VDRE_CIS: Attagene CIS-FACTORIAL HepG2 Assay for human Vitamin D Receptor Element (VDRE) (AID 2282968); settings: HepG2 VDRE cis-reporter transcription, actives raise or lower the signal
How it was run: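 Compounds were applied for 24 h to HepG2 cells transfected with promoter-regulated reporter units. Total RNA was reverse-transcribed, and reporter amplicons were fluorescently labelled and sized by capillary electrophoresis.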

[14] = molecular target: X-box-binding protein 1 (Homo sapiens) (UniProt P17861); assay: ATG_Xbp1_CIS: Attagene CIS-FACTORIAL HepG2 Assay for human X-box Binding Protein 1 (XBP1) (AID 2282972); settings: HepG2 XBP1 cis-element reporter, Attagene multiplex; actives raise or lower the signal
X-box-binding protein 1 (Homo sapiens), sequence (P17861 whole entry, looked up, the tested form may be a part): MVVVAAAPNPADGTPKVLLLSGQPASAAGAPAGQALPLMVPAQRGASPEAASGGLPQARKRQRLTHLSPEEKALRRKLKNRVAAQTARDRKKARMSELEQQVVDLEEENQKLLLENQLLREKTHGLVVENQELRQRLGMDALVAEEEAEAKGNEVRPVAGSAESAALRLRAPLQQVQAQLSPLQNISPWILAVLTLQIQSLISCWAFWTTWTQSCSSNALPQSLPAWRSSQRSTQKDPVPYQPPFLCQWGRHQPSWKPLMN
How it was run: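 Read-out: fluorescent reporter mRNA fragments resolved by capillary electrophoresis after RT-PCR. Human HepG2 liver cells carried transfected cis-promoter reporter units and were exposed to chemicals for 24 hours. Gain or loss of signal fitted relative to DMSO baseline.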

[15] = molecular target: Estrogen-related receptor gamma (Homo sapiens) (UniProt P62508); assay: ATG_ERRg_TRANS: Attagene TRANS-FACTORIAL HepG2 Assay for human Estrogen-Related Receptor gamma (ERRg) (AID 2282977; active = hit-call score of the fitted dose curve at least 0.9, where 1 is the maximum;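 also: hits increase reporter signal over DMSO so potencies reflect activators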); settings: HepG2 Attagene TRANS reporter, ERRg transactivation
Estrogen-related receptor gamma (Homo sapiens), sequence (P62508 whole entry, looked up, the tested form may be a part): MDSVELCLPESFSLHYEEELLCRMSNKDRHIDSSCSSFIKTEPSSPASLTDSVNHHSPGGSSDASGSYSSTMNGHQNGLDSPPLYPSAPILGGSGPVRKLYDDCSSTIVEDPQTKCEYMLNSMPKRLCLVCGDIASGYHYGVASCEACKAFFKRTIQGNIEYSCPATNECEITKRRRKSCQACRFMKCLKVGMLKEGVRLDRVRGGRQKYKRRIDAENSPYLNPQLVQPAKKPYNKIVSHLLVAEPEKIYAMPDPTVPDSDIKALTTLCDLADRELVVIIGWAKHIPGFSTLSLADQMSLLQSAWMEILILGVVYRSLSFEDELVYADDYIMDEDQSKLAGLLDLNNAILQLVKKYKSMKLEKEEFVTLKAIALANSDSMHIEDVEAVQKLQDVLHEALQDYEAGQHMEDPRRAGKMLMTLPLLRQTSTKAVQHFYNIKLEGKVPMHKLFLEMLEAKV
How it was run: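 Induction of reporter transcripts through a chimeric NR-Gal4 protein is quantified in transfected human HepG2 liver cells after 24 h chemical exposure, using RT-PCR with capillary electrophoresis detection and DMSO as baseline.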

[16] = molecular target: Glucocorticoid receptor (Homo sapiens) (UniProt P04150); assay: ATG_GR_TRANS: Attagene TRANS-FACTORIAL HepG2 Assay for human Glucocorticoid Receptor (GR) (AID 2282978; active = hit-call score of the fitted dose curve at least 0.9, where 1 is the maximum;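 also: activators score as hits since higher reporter transcript over DMSO is fitted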); settings: HepG2 Attagene TRANS GR reporter, mRNA transcription
Glucocorticoid receptor (Homo sapiens), sequence (P04150 whole entry, looked up, the tested form may be a part): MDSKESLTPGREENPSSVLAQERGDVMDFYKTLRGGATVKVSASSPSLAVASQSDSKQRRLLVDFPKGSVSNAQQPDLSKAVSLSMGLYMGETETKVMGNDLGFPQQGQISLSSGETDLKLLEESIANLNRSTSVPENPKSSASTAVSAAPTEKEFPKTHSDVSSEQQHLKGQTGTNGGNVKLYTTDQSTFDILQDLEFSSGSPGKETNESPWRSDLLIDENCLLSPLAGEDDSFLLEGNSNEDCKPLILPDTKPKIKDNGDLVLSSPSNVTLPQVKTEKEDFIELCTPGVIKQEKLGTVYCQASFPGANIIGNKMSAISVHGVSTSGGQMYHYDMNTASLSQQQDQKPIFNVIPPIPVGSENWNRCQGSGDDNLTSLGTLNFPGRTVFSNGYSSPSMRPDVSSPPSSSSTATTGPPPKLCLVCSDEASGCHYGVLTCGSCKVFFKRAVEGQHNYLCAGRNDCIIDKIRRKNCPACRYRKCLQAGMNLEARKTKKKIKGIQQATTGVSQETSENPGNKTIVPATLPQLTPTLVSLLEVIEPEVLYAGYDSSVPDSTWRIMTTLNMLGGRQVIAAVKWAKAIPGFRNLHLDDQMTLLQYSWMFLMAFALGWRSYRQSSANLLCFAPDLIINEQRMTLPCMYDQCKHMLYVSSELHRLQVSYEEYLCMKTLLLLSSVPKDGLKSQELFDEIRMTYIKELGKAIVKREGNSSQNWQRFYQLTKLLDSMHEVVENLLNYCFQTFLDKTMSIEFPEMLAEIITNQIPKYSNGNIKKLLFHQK
How it was run: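 HepG2 cells transiently transfected with multiplexed reporter units in which chimeric NR-GAL4 proteins drive GAL4-UAS reporters; 24 h compound exposure. Reporter mRNA measured by RT-PCR, 6-FAM labelling, HpaI digestion and capillary electrophoresis; gain-of-signal fitted versus DMSO.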

[17] = ATG_GAL4_TRANS: Attagene TRANS-FACTORIAL HepG2 Assay for GAL4 (Internal Marker) (AID 2282976; active = hit-call score of the fitted dose curve at least 0.9, where 1 is the maximum); settings: HepG2 Attagene TRANS GAL4 internal marker reporter
How it was run: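 In transfected human HepG2 liver cells dosed 24 h, GAL4 reporter mRNA serves as a baseline marker. Detection by RT-PCR with fluorescent capillary electrophoresis, activity fitted upward relative to DMSO.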

[18] = molecular target: Nuclear receptor subfamily 1 group I member 3 (Homo sapiens) (UniProt Q14994); assay: ATG_CAR_TRANS: Attagene TRANS-FACTORIAL HepG2 Assay for human Constitutive Androstane Receptor (CAR) (AID 2282969; active = hit-call score of the fitted dose curve at least 0.9, where 1 is the maximum;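 also: activators raise reporter mRNA above DMSO so AC50 marks induction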); settings: HepG2 Attagene TRANS-FACTORIAL CAR reporter
Nuclear receptor subfamily 1 group I member 3 (Homo sapiens), sequence (Q14994 whole entry, looked up, the tested form may be a part): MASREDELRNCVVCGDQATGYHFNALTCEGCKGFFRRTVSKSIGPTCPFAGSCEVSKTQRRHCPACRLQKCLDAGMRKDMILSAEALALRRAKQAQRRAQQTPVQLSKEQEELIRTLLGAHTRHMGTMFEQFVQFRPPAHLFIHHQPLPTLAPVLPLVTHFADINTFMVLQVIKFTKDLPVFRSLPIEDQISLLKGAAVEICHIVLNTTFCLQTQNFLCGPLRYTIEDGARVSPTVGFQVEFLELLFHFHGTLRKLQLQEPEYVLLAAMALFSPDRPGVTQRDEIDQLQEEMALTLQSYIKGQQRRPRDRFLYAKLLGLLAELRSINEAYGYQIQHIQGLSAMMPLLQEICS
How it was run: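 Transiently transfected HepG2, multiplex TRANS reporters (CAR-Gal4 chimera driving GAL4-UAS reporter). 24 h dosing. Readout: reporter transcript by RT-PCR + capillary electrophoresis, fluorescence intensity; positive direction vs DMSO.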

[19] = ATG_M_19_TRANS: Attagene TRANS-FACTORIAL HepG2 Assay for M19 Transcription Factor (Internal Marker) (AID 2282974; active = hit-call score of the fitted dose curve at least 0.9, where 1 is the maximum); settings: HepG2 Attagene TRANS-FACTORIAL M19 internal marker reporter
How it was run: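 HepG2 cells transiently transfected with multiple GAL4-UAS reporter transcription units were exposed to chemicals for 24 h. Reporter mRNA was read by RT-PCR, 6-FAM primer extension, HpaI digestion and capillary electrophoresis; gain of signal fitted relative to DMSO.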

[20] = molecular target: Steroid hormone receptor ERR1 (Homo sapiens) (UniProt P11474); assay: ATG_ERRa_TRANS: Attagene TRANS-FACTORIAL HepG2 Assay for human Estrogen-Related Receptor alpha (ERRa) (AID 2282971; active = hit-call score of the fitted dose curve at least 0.9, where 1 is the maximum); settings: HepG2 Attagene TRANS reporter, ERRa transactivation
Steroid hormone receptor ERR1 (Homo sapiens), sequence (P11474 whole entry, looked up, the tested form may be a part): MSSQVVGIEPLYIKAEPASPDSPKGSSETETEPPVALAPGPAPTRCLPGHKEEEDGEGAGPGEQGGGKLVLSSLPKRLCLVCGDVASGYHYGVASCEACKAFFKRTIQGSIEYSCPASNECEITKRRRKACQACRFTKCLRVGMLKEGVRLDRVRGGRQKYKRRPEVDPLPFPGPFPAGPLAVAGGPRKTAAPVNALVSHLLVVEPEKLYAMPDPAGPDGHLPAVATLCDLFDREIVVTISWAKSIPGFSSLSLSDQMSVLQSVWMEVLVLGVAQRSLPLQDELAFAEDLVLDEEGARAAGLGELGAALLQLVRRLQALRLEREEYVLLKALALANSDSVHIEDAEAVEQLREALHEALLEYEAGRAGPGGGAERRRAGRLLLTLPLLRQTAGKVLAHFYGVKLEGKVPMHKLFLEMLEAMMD
How it was run: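 Reporter transcripts from ERRa-Gal4 chimera activity measured in transiently transfected human HepG2 cells 24 hours after dosing, using RT-PCR with 6-FAM primer extension, HpaI digestion and capillary electrophoresis; DMSO is baseline.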

Measured: AC50

C=C1C[C@]23C[C@@]1(O)CC[C@H]2[C@@]12C=C[C@H](O)[C@@](C)(C(=O)O1)[C@H]2[C@@H]3C(=O)O
not listed: [17] | [18] | [19] | [20]
inactive: all other assays above

[O-]n1ccccc1=S.[O-]n1ccccc1=S.[Zn+2]
not listed: [15] | [16] | [18] | [19] | [20]
inactive: all other assays above

CCCCC(CC)(CO)CO
not listed: [11] | [15] | [16] | [20]
inactive: all other assays above

CCNCCO
not listed: [13] | [15] | [17] | [18] | [19] | [20]
inactive: all other assays above

CCOc1ccc(NC(=O)CC(C)O)cc1 (stereo not drawn)
active: [12] 0.0975 µM
not listed: [13] | [15] | [16] | [17] | [18] | [20]
inactive: all other assays above

O=C(O)CCCCCCCCC(=O)O
not listed: [15] | [16] | [18] | [19] | [20]
inactive: all other assays above

Cc1ccc(OC(=O)c2ccccc2O)cc1
not listed: [11] | [16] | [17] | [20]
inactive: all other assays above

OCCc1ccccc1
not listed: [13] | [15] | [16] | [17] | [18] | [19] | [20]
inactive: all other assays above

BrCc1cccc(Oc2ccccc2)c1
active: [2] 26.3 µM | [10] 100 µM
not listed: [11] | [17] | [20]
inactive: all other assays above

C=C(C#N)C(=O)OCC
active: [10] 100 µM
not listed: [13] | [14] | [15] | [16] | [17] | [18] | [20]
inactive: all other assays above

Oc1ccc2cc(SSc3ccc4cc(O)ccc4c3)ccc2c1
inactive: [5] | [8] | [10] | [11] | [12] | [17]
active: [1] 27.1 µM | [2] 6.48 µM | [3] 160 µM | [4] 33.5 µM | [6] 75.2 µM | [7] 8.33 µM | [9] 26.6 µM | [13] 27.6 µM | [14] 40.2 µM

O=C(CS)OCCOC(=O)CS
active: [2] 37.8 µM | [3] 19.7 µM | [11] 62.2 µM
not listed: [15] | [16] | [18] | [19] | [20]
inactive: all other assays above

IC(I)I
active: [2] 5.98 µM
not listed: [13] | [17] | [18]
inactive: all other assays above

Cc1ccc(N)c(S(=O)(=O)O)c1
not listed: [11] | [15] | [16] | [17] | [18] | [19] | [20]
inactive: all other assays above

C[N+](C)(C)CCCCCC[N+](C)(C)C
not listed: [13] | [15] | [16] | [18] | [20]
inactive: all other assays above

C=CC(C)C#N (stereo not drawn)
not listed: [13] | [15] | [19] | [20]
inactive: all other assays above

C=C[Si]1(C)O[Si](C)(C=C)O[Si](C)(C=C)O[Si](C)(C=C)O1 (stereo not drawn)
active: [2] 2.51 µM
not listed: [11] | [15] | [16] | [17] | [18] | [20]
inactive: all other assays above

CC1(C)CCC[C@]2(C)[C@H]3CCO[C@]3(C)CC[C@@H]12
active: [2] 7.46 µM | [4] 100 µM | [7] 145 µM
not listed: [11] | [15] | [16] | [18] | [19] | [20]
inactive: all other assays above

From PubChem BioAssay (EPA / NIEHS)
